Assay results taken from PubChem BioAssay (NCATS).
Records with an inconclusive call do not appear. Calls of active or inactive are those of the source. Calls come from the whole dose curve; as a rule, active = well fitted curve in the direction sought with a large enough effect; inconclusive = small, poorly fitted or top-dose-only effect, or another doubt; inactive = no such curve, though single readings can be large; an effect the other way counts as inactive or inconclusive.

Tests used:
[1] = Quantitative High-Throughput drug screen in 47 multiple myeloma cell lines against the NCATS MIPE library collection: KMS26_JCRB cell viability assay (AID 1918975); note: nearly all actives have a fitted effect of over 45% in size
How it was run: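 Viability readout: CellTiter-Glo luminescence following 5 min room-temperature incubation with reagent. Prior exposure: 48 h, 37C, humidified 5% CO2, 500 cells per well.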

[2] = Quantitative High-Throughput drug screen in 47 multiple myeloma cell lines against the NCATS MIPE library collection: MMM1_PLB cell viability assay (AID 1918976); note: nearly all actives have a fitted effect of over 35% in size
How it was run: (§1)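 qHTS format: cells plated (500/well), pin-dosed with MIPE 4.0 compounds, kept 48 h at 37 °C. Readout was CellTiter-Glo luminescence, median RLU.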

[3] = Quantitative High-Throughput drug screen in 47 multiple myeloma cell lines against the NCATS MIPE library collection: MOLP8_DSMZ cell viability assay (AID 1918977); note: nearly all actives have a fitted effect of over 45% in size
How it was run: as §1

[4] = Quantitative High-Throughput drug screen in 47 multiple myeloma cell lines against the NCATS MIPE library collection: NCIH929_DSMZ cell viability assay (AID 1918978); note: nearly all actives have a fitted effect of over 35% in size
How it was run: as §1

[5] = Quantitative High-Throughput drug screen in 47 multiple myeloma cell lines against the NCATS MIPE library collection: OCIMY1_PLB cell viability assay (AID 1918979); note: nearly all actives have a fitted effect of over 35% in size
How it was run: as §1

[6] = Quantitative High-Throughput drug screen in 47 multiple myeloma cell lines against the NCATS MIPE library collection: MM1S_ATCC cell viability assay (AID 1918980); note: nearly all actives have a fitted effect of over 45% in size
How it was run: as §1

[7] = Quantitative High-Throughput drug screen in 47 multiple myeloma cell lines against the NCATS MIPE library collection: MM1R_ATCC cell viability assay (AID 1918981); note: nearly all actives have a fitted effect of over 35% in size
How it was run: as §1

[8] = Quantitative High-Throughput drug screen in 47 multiple myeloma cell lines against the NCATS MIPE library collection: LP1_DSMZ cell viability assay (AID 1918982); note: nearly all actives have a fitted effect of over 35% in size
How it was run: as §1

[9] = Quantitative High-Throughput drug screen in 47 multiple myeloma cell lines against the NCATS MIPE library collection: KMS28PE_JCRB cell viability assay (AID 1918983); note: nearly all actives have a fitted effect of over 35% in size
How it was run: as §1

[10] = Quantitative High-Throughput drug screen in 47 multiple myeloma cell lines against the NCATS MIPE library collection: L363_DSMZ cell viability assay (AID 1918984); note: nearly all actives have a fitted effect of over 40% in size
How it was run: as §1

[11] = Quantitative High-Throughput drug screen in 47 multiple myeloma cell lines against the NCATS MIPE library collection: KMS34_JCRB cell viability assay (AID 1918985); note: nearly all actives have a fitted effect of over 40% in size
How it was run: as §1

[12] = Quantitative High-Throughput drug screen in 47 multiple myeloma cell lines against the NCATS MIPE library collection: OCIMY7_PLB cell viability assay (AID 1918987); note: nearly all actives have a fitted effect of over 65% in size
How it was run: as §1

[13] = Quantitative High-Throughput drug screen in 47 multiple myeloma cell lines against the NCATS MIPE library collection: OPM1_PLB cell viability assay (AID 1918989); note: nearly all actives have a fitted effect of over 40% in size
How it was run: as §1

[14] = Quantitative High-Throughput drug screen in 47 multiple myeloma cell lines against the NCATS MIPE library collection: SKMM1_PLB cell viability assay (AID 1919863); conditions: SKMM1 myeloma viability, CellTiter-Glo ATP, 48 h; viability: hits give low values; note: nearly all actives have a fitted effect of over 35% in size
How it was run: as §1

[15] = Quantitative High-Throughput drug screen in 47 multiple myeloma cell lines against the NCATS MIPE library collection: XG1_PLB cell viability assay (AID 1919866); note: nearly all actives have a fitted effect of over 35% in size
How it was run: as §1

[16] = Quantitative High-Throughput drug screen in 47 multiple myeloma cell lines against the NCATS MIPE library collection: VP6_DJ cell viability assay (AID 1919867); note: nearly all actives have a fitted effect of over 40% in size
How it was run: as §1

[17] = Quantitative High-Throughput drug screen in 47 multiple myeloma cell lines against the NCATS MIPE library collection: OCIMY5_PLB cell viability assay (AID 1918988); note: nearly all actives have a fitted effect of over 65% in size
How it was run: as §1

[18] = Quantitative High-Throughput drug screen in 47 multiple myeloma cell lines against the NCATS MIPE library collection: U266_ATCC cell viability assay (AID 1919864); note: nearly all actives have a fitted effect of over 35% in size
How it was run: as §1

[19] = Quantitative High-Throughput drug screen in 47 multiple myeloma cell lines against the NCATS MIPE library collection: XG6_PLB cell viability assay (AID 1919865); note: nearly all actives have a fitted effect of over 40% in size
How it was run: as §1

Measured: Potency
Potency is the fitted concentration of half-maximal effect.

C#Cc1cccc(Nc2ncnc3cc(OC)c(OCCCCCCC(=O)NO)cc23)c1
active: [1] 0.105 µM | [2] 0.418 µM | [3] 0.166 µM | [4] 0.0935 µM | [5] 1.05 µM | [6] 0.0235 µM | [7] 0.166 µM | [8] 0.743 µM | [9] 0.118 µM | [10] 0.0526 µM | [11] 1.05 µM | [12] 0.148 µM | [13] 0.264 µM | [14] 0.418 µM | [15] 0.0743 µM | [16] 0.296 µM

Cn1c2ccccc2c2c3c(c4c5ccccc5n(CCC#N)c4c21)CNC3=O
active: [1] 14.8 µM | [2] 10.5 µM | [3] 10.5 µM | [4] 1.87 µM | [5] 14.8 µM | [6] 2.09 µM | [7] 1.66 µM | [8] 14.8 µM | [9] 14.8 µM | [10] 0.209 µM | [12] 0.59 µM | [17] 5.9 µM | [13] 0.296 µM | [14] 8.33 µM | [18] 4.69 µM | [19] 0.526 µM | [15] 2.35 µM | [16] 2.96 µM

C1=CCOCc2cc(ccc2OCCN2CCCC2)Nc2nccc(n2)-c2cccc(c2)OCC1
active: [1] 4.18 µM | [2] 3.32 µM | [3] 2.09 µM | [4] 2.35 µM | [5] 5.9 µM | [6] 2.64 µM | [7] 2.64 µM | [8] 2.64 µM | [9] 3.72 µM | [10] 0.743 µM | [11] 2.35 µM | [12] 1.18 µM | [13] 3.32 µM | [14] 9.35 µM | [18] 5.26 µM | [19] 1.87 µM | [15] 2.64 µM | [16] 1.05 µM

COc1cc(C(=O)N2CCC(N3CCN(C)CC3)CC2)ccc1Nc1ncc2c(n1)N(C)c1ccccc1C(=O)N2C
active: [1] 1.66 µM | [2] 1.66 µM | [3] 2.09 µM | [4] 4.18 µM | [5] 7.43 µM | [6] 6.62 µM | [7] 6.62 µM | [9] 3.32 µM | [10] 4.69 µM | [11] 2.64 µM | [12] 2.96 µM | [17] 2.09 µM | [13] 1.87 µM | [14] 5.9 µM | [18] 2.09 µM | [19] 5.26 µM | [15] 2.64 µM | [16] 1.18 µM

Cc1cc(CN2CCN(c3c(Br)cnc4nc(-c5ccc(N6CCN(C)CC6)cc5)[nH]c34)CC2)no1
active: [1] 7.43 µM | [2] 23.5 µM | [4] 2.35 µM | [5] 14.8 µM | [6] 5.9 µM | [7] 13.2 µM | [8] 26.4 µM | [9] 20.9 µM | [11] 5.9 µM | [12] 1.05 µM | [17] 7.43 µM | [13] 4.18 µM | [14] 10.5 µM | [19] 2.35 µM | [16] 3.32 µM

O=C(CCCCCCNC(=O)c1cnc(N(c2ccccc2)c2ccccc2)nc1)NO
active: [1] 5.26 µM | [2] 5.26 µM | [3] 4.18 µM | [5] 13.2 µM | [6] 6.62 µM | [7] 3.72 µM | [8] 5.9 µM | [9] 7.43 µM | [10] 4.69 µM | [11] 5.9 µM | [12] 13.2 µM | [17] 4.69 µM | [13] 6.62 µM | [14] 9.35 µM | [18] 9.35 µM | [19] 14.8 µM | [15] 9.35 µM | [16] 2.35 µM

Cc1cc(N2CCOCC2)cc2[nH]c(-c3c(NC[C@@H](O)c4cccc(Cl)c4)cc[nH]c3=O)nc12
active: [1] 0.526 µM | [2] 0.166 µM | [3] 11.8 µM | [5] 0.296 µM | [6] 0.187 µM | [7] 0.187 µM | [9] 0.332 µM | [10] 0.148 µM | [11] 0.469 µM | [12] 0.105 µM | [13] 0.469 µM | [18] 2.64 µM | [19] 0.0833 µM | [15] 0.187 µM | [16] 0.148 µM

CC(=O)Nc1sc2c(c1-c1nc3ccccc3s1)CNC2
active: [1] 16.6 µM | [2] 14.8 µM | [3] 5.9 µM | [4] 16.6 µM | [6] 14.8 µM | [7] 18.7 µM | [8] 18.7 µM | [9] 20.9 µM | [11] 6.62 µM | [17] 16.6 µM | [13] 18.7 µM | [14] 16.6 µM | [18] 16.6 µM | [19] 9.35 µM | [15] 14.8 µM | [16] 11.8 µM

C=CC(=O)Nc1cccc(Oc2nc(Nc3ccc(N4CCN(C)CC4)cc3)ncc2Cl)c1
active: [1] 26.4 µM | [2] 23.5 µM | [4] 3.72 µM | [5] 16.6 µM | [6] 18.7 µM | [7] 14.8 µM | [8] 16.6 µM | [9] 18.7 µM | [10] 5.26 µM | [11] 9.35 µM | [12] 0.209 µM | [17] 3.32 µM | [13] 1.05 µM | [14] 18.7 µM | [19] 1.18 µM | [15] 13.2 µM | [16] 5.9 µM
